MOR-DOR inv ag: inverse agonists of MOR-DOR heterodimerization, primary screen, cell-based, luminescence; AID 504357, 2011; 0.21% of 340,000 active; cell-based MOR-DOR heterodimer luminescence, inverse agonism; inhibition, % at 9.3 µM; in the data active = inhibition above about 22%, passing the limit was not always enough
OPRM1-OPRD1 ag: agonists of OPRM1-OPRD1 heterodimerization, primary screen, cell-based, luminescence. activation, % at 9.3 µM. Mu-type opioid receptor (Homo sapiens) + Delta-type opioid receptor (Homo sapiens), …. cells. AID 504326, 2011. 0.3% of 340,000 active; in the data active = activation above about 18%
HTR5A inv ag: HTR5A inverse agonists in luminescence cell assay, primary screen, counter-screen for OPRM1-OPRD1 heterodimer inverse agonist project, full-deck HTS; inhibition, % at 9.3 µM; 5-hydroxytryptamine receptor 5A (Homo sapiens), P47898; AID 504634, 2011; 0.083% of 340,000 active; HTR5A cell line, inverse agonism; in the data active = inhibition mostly above about 23%, no sharp cut-off; inactive = mostly below about 18%
Target sequence (P47898 whole entry, looked up): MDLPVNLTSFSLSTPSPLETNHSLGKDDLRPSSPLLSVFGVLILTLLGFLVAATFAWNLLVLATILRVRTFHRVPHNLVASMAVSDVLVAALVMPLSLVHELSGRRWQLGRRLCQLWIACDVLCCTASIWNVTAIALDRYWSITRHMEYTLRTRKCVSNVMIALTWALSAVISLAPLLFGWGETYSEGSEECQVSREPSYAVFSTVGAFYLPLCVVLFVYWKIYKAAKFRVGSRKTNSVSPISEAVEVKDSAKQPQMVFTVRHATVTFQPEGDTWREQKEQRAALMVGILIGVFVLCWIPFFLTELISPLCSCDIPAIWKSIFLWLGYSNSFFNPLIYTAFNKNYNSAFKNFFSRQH
HTR2A ag: mouse Htr2a agonists via beta-arrestin recruitment, primary screen, cell-based, luminescence. 5-hydroxytryptamine receptor 2A (Mus musculus), P35363. AID 624169, 2012. CHO-K1 mHTR2A beta-arrestin complementation; percent of 30 µM serotonin response. 0.66% of 360,000 active. activation, % at 7.6 µM;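 active = activation above a run cutoff, the mean activation of all tested compounds plus 3 SD, cut at about 14% in these data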
HTR5A ag: HTR5A agonists in luminescence cell assay, primary screen, counter-screen for OPRM1-OPRD1 heterodimer agonist project, full-deck HTS; 5-hydroxytryptamine receptor 5A (Homo sapiens), P47898; cell-based; activation, % at 9.3 µM; 0.61% of 340,000 active; AID 504692, 2011; in the data active = activation mostly above about 9.5%, no sharp cut-off; inactive = mostly below about 7.6%
OPRM1-D1 inv cf: inverse agonists of MOR-DOR heterodimerization, confirmation, cell-based, luminescence. inhibition, % at 9.3 µM. cells expressing OPRM1/OPRD1 heterodimer. shares compounds with MOR-DOR inv ag. 20% of 580 active; in the data active = inhibition above about 32%
HTR5A inv count: HTR5A inverse agonists, counter-screen for OPRM1-OPRD1 inverse agonist project, cell-based, luminescence; shares compounds with MOR-DOR inv ag; inhibition, % at 9.3 µM; 580 tested, under 10 active; HTR5A-expressing cells, inverse agonism; call rule not given here
Numbers stand for hits. Compounds with a hit are over-represented: about 1.6% of the library has one in this group of screens.

`CC1=C(C)C(=O)C(N2CCOCC2)=CC1=O` gave MOR-DOR inv ag 46.6, OPRM1-OPRD1 ag inactive, HTR5A inv ag inactive, HTR2A ag inactive, HTR5A ag inactive, OPRM1-D1 inv cf inactive and HTR5A inv count inactive.
For CC(C)N1CC(C(=O)Nc2ccc(Cl)c([N+](=O)[O-])c2)CC1=O (stereo not drawn) the results were MOR-DOR inv ag inactive, OPRM1-OPRD1 ag inactive, HTR5A inv ag inactive, HTR2A ag inactive and HTR5A ag inactive.
Screening COc1ccc(NC(=O)/C(Cl)=C(/Cl)S(=O)Cc2ccc(Cl)cc2)cn1 (stereo not drawn) returned MOR-DOR inv ag 41, OPRM1-OPRD1 ag inactive, HTR5A inv ag inactive, HTR2A ag inactive, HTR5A ag inactive, OPRM1-D1 inv cf inactive and HTR5A inv count inactive.
`Cc1ccc(NC(=O)c2cc(C)nc3ccccc23)cc1` gave MOR-DOR inv ag inactive, OPRM1-OPRD1 ag inactive, HTR5A inv ag inactive, HTR2A ag inactive and HTR5A ag inactive.
For O=c1c2cc(Br)ccc2[nH]c(=S)n1Cc1ccccn1 the results were MOR-DOR inv ag 64, OPRM1-OPRD1 ag inactive, HTR5A inv ag inactive, HTR2A ag inactive, HTR5A ag inactive, OPRM1-D1 inv cf inactive and HTR5A inv count inactive.
CCOc1cc(/C=C2\CN(C)C/C(=C\c3ccc(O)c(OCC)c3)C2=O)ccc1O was read as MOR-DOR inv ag inactive, OPRM1-OPRD1 ag inactive, HTR5A inv ag inactive, HTR2A ag inactive and HTR5A ag inactive.
`Oc1c(C=Nc2ccccc2Cl)[nH]c2ccccc12` gave MOR-DOR inv ag 48, OPRM1-OPRD1 ag inactive, HTR5A inv ag inactive, HTR2A ag inactive, HTR5A ag inactive, OPRM1-D1 inv cf inactive and HTR5A inv count inactive.
`C=CCn1c(=O)c2c(nc3n2CC(C)CN3c2cccc(OC)c2)n(C)c1=O` (stereo not drawn) gave MOR-DOR inv ag 36, OPRM1-OPRD1 ag inactive, HTR5A inv ag inactive, HTR2A ag inactive, HTR5A ag inactive, OPRM1-D1 inv cf inactive and HTR5A inv count inactive.
CN(C)CCNC(=S)Nc1cccc(Cl)c1 was read as MOR-DOR inv ag inactive, OPRM1-OPRD1 ag inactive, HTR5A inv ag inactive, HTR2A ag inactive and HTR5A ag inactive.
`O=C(C[C@H]1C[C@H](C(=O)N2CCOCC2)[C@@]2(CCC3CCCC3)c3[nH]c4ccc(Cl)cc4c3CCN2C1=O)NCC12CC3CC(CC(C3)C1)C2` gave MOR-DOR inv ag inactive, OPRM1-OPRD1 ag inactive, HTR5A inv ag inactive, HTR2A ag inactive and HTR5A ag inactive.
Screening COc1cc(-c2nnc(COC(=O)c3nn(CC(C)C)c(=O)c4ccccc34)o2)cc(OC)c1OC returned MOR-DOR inv ag inactive, OPRM1-OPRD1 ag inactive, HTR5A inv ag inactive, HTR2A ag inactive and HTR5A ag inactive.
`COc1ccc(N2CCN(CCNC(=O)Nc3ccc(C)c(Cl)c3)CC2)cc1` gave MOR-DOR inv ag inactive, OPRM1-OPRD1 ag inactive, HTR5A inv ag inactive, HTR2A ag inactive and HTR5A ag inactive.
For O=C(O)/C=C/C(=O)NCCc1ccccc1 the results were MOR-DOR inv ag inactive, OPRM1-OPRD1 ag inactive, HTR5A inv ag inactive, HTR2A ag inactive and HTR5A ag inactive.
Screening CCNC(=O)C(=O)NCC(c1cccs1)S(=O)(=O)c1ccc(C)cc1 (stereo not drawn) returned MOR-DOR inv ag inactive, OPRM1-OPRD1 ag inactive, HTR5A inv ag inactive, HTR2A ag inactive and HTR5A ag inactive.
`Cc1ccc(C(=O)Nc2ccccc2[N+](=O)[O-])cc1S(=O)(=O)N1CCOCC1` gave MOR-DOR inv ag 39, OPRM1-OPRD1 ag inactive, HTR5A inv ag inactive, HTR2A ag inactive, HTR5A ag inactive, OPRM1-D1 inv cf inactive and HTR5A inv count inactive.
CCc1c(O)nc(SCC(=O)Nc2ccc(Cl)cc2)n(-c2ccccc2)c1=O was read as HTR2A ag inactive.
C[C@H]1CCC/C=C/[C@@H]2C[C@H](O)C[C@H]2[C@H](O)[C@H](S(=O)c2ccc(O)cc2)CC(=O)O1 (stereo partly drawn) was read as MOR-DOR inv ag 44.3, OPRM1-OPRD1 ag inactive, HTR5A inv ag inactive, HTR2A ag inactive, HTR5A ag inactive, OPRM1-D1 inv cf inactive and HTR5A inv count inactive.
For O=C(c1cccs1)c1no[n+]([O-])c1C(=O)c1cccs1 the results were MOR-DOR inv ag inactive, OPRM1-OPRD1 ag inactive, HTR5A inv ag inactive, HTR2A ag inactive and HTR5A ag inactive.
For CCN(CCCNC(=O)C1CCCN(S(=O)(=O)CC)C1)c1cccc(C)c1 (stereo not drawn) the results were MOR-DOR inv ag inactive, OPRM1-OPRD1 ag inactive, HTR5A inv ag inactive, HTR2A ag inactive and HTR5A ag inactive.
`Cn1c(/C=C/c2cccc([N+](=O)[O-])c2)c([N+](=O)[O-])c(=O)n(C)c1=O` gave MOR-DOR inv ag 29, OPRM1-OPRD1 ag inactive, HTR5A inv ag inactive, HTR2A ag inactive, HTR5A ag inactive, OPRM1-D1 inv cf inactive and HTR5A inv count inactive.
CC1(C)CN(c2ccccc2)N(C(=O)c2ccc(F)cc2)C1=O was read as MOR-DOR inv ag 45.7, OPRM1-OPRD1 ag inactive, HTR5A inv ag inactive, HTR2A ag inactive, HTR5A ag inactive, OPRM1-D1 inv cf inactive and HTR5A inv count inactive.
For O=C(COC(=O)C1CCN(S(=O)(=O)c2cccs2)CC1)c1cc2ccccc2o1 the results were MOR-DOR inv ag 58.0, OPRM1-OPRD1 ag inactive, HTR5A inv ag inactive, HTR2A ag inactive, HTR5A ag inactive, OPRM1-D1 inv cf inactive and HTR5A inv count inactive.
For COc1ccc(-c2nc(CS(=O)CC(=O)NCCCN3CCCC(C)C3)c(C)o2)cc1OC (stereo not drawn) the results were MOR-DOR inv ag inactive, OPRM1-OPRD1 ag inactive, HTR5A inv ag inactive, HTR2A ag inactive and HTR5A ag inactive.
Cc1ccc(NC(=O)CS(=O)CC(=O)Nc2ccccc2-c2ccc(C)o2)cc1 (stereo not drawn) was read as MOR-DOR inv ag 35, OPRM1-OPRD1 ag inactive, HTR5A inv ag inactive, HTR2A ag inactive, HTR5A ag inactive, OPRM1-D1 inv cf inactive and HTR5A inv count inactive.
`CCc1nc(Nc2ccc(OC)c(OC)c2)c2nnn(Cc3ccccc3Cl)c2n1` gave MOR-DOR inv ag inactive, OPRM1-OPRD1 ag inactive, HTR5A inv ag inactive, HTR2A ag inactive and HTR5A ag inactive.
O=C1C(=O)N(CCS(=O)(=O)c2ccccc2)c2ccc(F)cc21 was read as MOR-DOR inv ag 53, OPRM1-OPRD1 ag inactive, HTR5A inv ag inactive, HTR2A ag inactive, HTR5A ag inactive, OPRM1-D1 inv cf inactive and HTR5A inv count inactive.
For CNc1sc(C(=O)c2ccccc2F)c(N)c1-c1nc2ccccc2s1 the results were MOR-DOR inv ag 48.4, OPRM1-OPRD1 ag inactive, HTR5A inv ag inactive, HTR2A ag inactive, HTR5A ag inactive, OPRM1-D1 inv cf inactive and HTR5A inv count inactive.
